Measured values as given in PubChem BioAssay (NCATS).
Records with an inconclusive call do not appear. The source made the active and inactive calls. Calls come from the whole dose curve; as a rule, active = well fitted curve in the direction sought with a large enough effect; inconclusive = small, poorly fitted or top-dose-only effect, or another doubt; inactive = no such curve, though single readings can be large; an effect the other way counts as inactive or inconclusive.

Assays:
[1] = qHTS of pediatric cancer cell lines to identify multiple opportunities for drug repurposing: Primary screen for U-2 OS cells (AID 1347096); note: nearly all actives have a fitted effect of over 50% in size; note: potency is the fitted concentration of half-maximal effect
In short: (§1)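 Cells (500-1,000/well) in growth media were settled 5 h at 37 degrees C, then given compounds for 48 h. Viability was read as CellTiter-Glo luminescence. Primary runs used MIPE at 11 points (0.78 nM-46 µM) and NPC at 8 points (0.59 nM-46 µM); follow-ups used 11 points.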

[2] = qHTS of pediatric cancer cell lines to identify multiple opportunities for drug repurposing: Primary screen for Saos-2 cells (AID 1347097); note: nearly all actives have a fitted effect of over 40% in size; note: potency is the fitted concentration of half-maximal effect
In short: (§2)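 500-1,000 cells/well; 5 h pre-incubation 37 °C/5% CO2; compound pinned; 48 h; CellTiter-Glo, 15 min RT; luminescence. MIPE 11-pt from 0.78 nM, NPC 8-pt from 0.59 nM final. Bortezomib 2.3 µM final as positive control.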

[3] = qHTS of pediatric cancer cell lines to identify multiple opportunities for drug repurposing: Primary screen for SK-N-SH cells (AID 1347098); note: nearly all actives have a fitted effect of over 65% in size; note: potency is the fitted concentration of half-maximal effect
In short: (§3)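 Cells (500-1,000/well) rested 5 h, then received compounds for 48 h; metabolically active cells were measured by CellTiter-Glo luminescence. Final concentrations spanned up to 46 µM (MIPE, 11-point) or 0.59 nM-46 µM (NPC, 8-point) in primary screens, 11-point in follow-ups.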

[4] = qHTS of pediatric cancer cell lines to identify multiple opportunities for drug repurposing: Primary screen for LAN-5 cells (AID 1347100); note: potency is the fitted concentration of half-maximal effect
In short: as §1

[5] = qHTS of pediatric cancer cell lines to identify multiple opportunities for drug repurposing: Primary screen for OHS-50 cells (AID 1347103); note: nearly all actives have a fitted effect of over 40% in size; note: potency is the fitted concentration of half-maximal effect
In short: as §3

[6] = qHTS of pediatric cancer cell lines to identify multiple opportunities for drug repurposing: Primary screen for BT-37 cells (AID 1347094); note: potency is the fitted concentration of half-maximal effect
In short: as §2

[7] = qHTS of pediatric cancer cell lines to identify multiple opportunities for drug repurposing: Primary screen for NB1643 cells (AID 1347099); note: nearly all actives have a fitted effect of over 50% in size
In short: as §2

[8] = qHTS of pediatric cancer cell lines to identify multiple opportunities for drug repurposing: Primary screen for BT-12 cells (AID 1347101); note: nearly all actives have a fitted effect of over 25% in size; note: potency is the fitted concentration of half-maximal effect
In short: as §3

[9] = qHTS of pediatric cancer cell lines to identify multiple opportunities for drug repurposing: Primary screen for Rh18 cells (AID 1347102); note: nearly all actives have a fitted effect of over 65% in size
In short: as §1

[10] = qHTS of pediatric cancer cell lines to identify multiple opportunities for drug repurposing: Primary screen for RD cells (AID 1347104); note: nearly all actives have a fitted effect of over 55% in size; note: potency is the fitted concentration of half-maximal effect
In short: as §2

[11] = qHTS of pediatric cancer cell lines to identify multiple opportunities for drug repurposing: Primary screen for control Hh wild type fibroblast cells (AID 1347106);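 note: series mostly up to about 46 µM; a drop in luminescence marks cytotoxicity and a rise apparent proliferation; nearly all actives have a fitted effect of over 55% in size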
In short: as §1

[12] = qHTS of pediatric cancer cell lines to identify multiple opportunities for drug repurposing: Primary screen for Rh30 cells (AID 1347107); note: series mostly up to about 46 µM; nearly all actives have a fitted effect of over 75% in size
In short: as §1

[13] = qHTS of pediatric cancer cell lines to identify multiple opportunities for drug repurposing: Primary screen for Rh41 cells (AID 1347108); note: nearly all actives have a fitted effect of over 70% in size; note: potency is the fitted concentration of half-maximal effect
In short: as §2

[14] = qHTS of pediatric cancer cell lines to identify multiple opportunities for drug repurposing: Primary screen for NB-EBc1 cells (AID 1347095)
In short: as §2

[15] = qHTS of pediatric cancer cell lines to identify multiple opportunities for drug repurposing: Primary screen for MG 63 (6-TG R) cells (AID 1347105); note: nearly all actives have a fitted effect of over 50% in size; note: potency is the fitted concentration of half-maximal effect
In short: as §2

[16] = qHTS of pediatric cancer cell lines to identify multiple opportunities for drug repurposing: Confirmatory screen for A673 cells (AID 1347110);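 note: cells exposed to compound for 48 h before the viability read; nearly all actives have a fitted effect of over 65% in size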
In short: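 Concentration-response curves came straight from titrations: 11 points (0.78 nM to 46 µM) for MIPE and several concentrations (0.59 nM to 46 µM) for NPC in primary, 11 points in follow-up. Readout: ATP luminescence at 48 h.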

[17] = qHTS of pediatric cancer cell lines to identify multiple opportunities for drug repurposing: Confirmatory screen for SK-N-MC cells (AID 1347111);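 note: potency is the fitted concentration of half-maximal effect; cells exposed to compound for 48 h before the readout; nearly all actives have a fitted effect of over 70% in size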
In short: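 Metabolically active cells were quantified by ATP-dependent luminescence (CellTiter-Glo, 15 min at room temperature) following 48 h treatment. Cells had been plated at 500-1,000 per well and settled for 5 h beforehand.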

Measured: Potency

OCCN1CCN(CCCN2c3ccccc3Sc3ccc(Cl)cc32)CC1
active: [2] 11.9 µM | [3] 8.64 µM | [4] 23.7 µM | [5] 24.6 µM
inactive: [1]

NC(=O)c1ncn([C@@H]2O[C@H](CO)[C@@H](O)[C@H]2O)n1
not listed: [5] | [14] | [15] | [16] | [17]
inactive: all other assays above

O=C(CCCN1CCN(c2ccccn2)CC1)c1ccc(F)cc1
not listed: [1] | [2] | [5] | [8] | [16] | [17]
inactive: all other assays above

NC1[C@H]2CN(c3nc4c(cc3F)c(=O)c(C(=O)O)cn4-c3ccc(F)cc3F)C[C@@H]12 (stereo partly specified)
inactive: [14] | [1] | [2] | [9] | [5] | [15] | [12]

O=C(O)CN1C(=O)c2cccc3cccc(c23)C1=O
active: [8] 0.001 µM | [5] 0.001 µM | [17] 2.93 µM
not listed: [2] | [6] | [9]
inactive: all other assays above

OCc1cc(C(O)CNCCCCCCOCCCCc2ccccc2)ccc1O (stereo unspecified)
active: [5] 19.5 µM
inactive: [1] | [2] | [7] | [4] | [15] | [11] | [12] | [13]

Cc1c(Cl)cccc1Nc1ccccc1C(=O)O
not listed: [2] | [7] | [14] | [16] | [17]
inactive: all other assays above

COc1cc(C)c(Cc2cnc(N)nc2N)cc1OC
not listed: [2] | [5] | [7] | [9] | [16] | [17]
inactive: all other assays above

CCN(CC)CCNC(=O)c1c(C)[nH]c(/C=C2\C(=O)Nc3ccc(F)cc32)c1C
active: [6] 17.4 µM | [1] 21.1 µM | [2] 21.1 µM | [8] 21.9 µM | [5] 1.23 µM | [10] 15 µM | [15] 21.1 µM | [13] 21.1 µM
inactive: [3]

CN(C)CCC=C1c2ccccc2CCc2ccccc21
inactive: [1] | [7] | [15] | [11] | [12] | [13]
